Measured values: PubChem BioAssay AID1240 (Sanford-Burnham Center for Chemical Genomics, 2008)
About 800 (1.6%) of roughly 50,000 compounds showed an effect of 50% or more. This is one part of a sample in which strong results are shown more often than they occur.

These molecules were tested against Bcl-2-like protein 10 (Homo sapiens) (UniProt Q9HD36) (assay: TR3 peptide-Bcl-B binding displacers, biochemical primary FP assay, phenotype converters (AID 1240;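 note: 0% = Bcl-B with tracer peptide and DMSO and 100% = tracer peptide lacking Bcl-B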)). Settings: GST-Bcl-B / FITC-TR3 peptide fluorescence polarization; stronger effect = higher value; compound at 3.75 mg/L.
Bcl-2-like protein 10 (Homo sapiens), sequence (Q9HD36 whole entry, looked up): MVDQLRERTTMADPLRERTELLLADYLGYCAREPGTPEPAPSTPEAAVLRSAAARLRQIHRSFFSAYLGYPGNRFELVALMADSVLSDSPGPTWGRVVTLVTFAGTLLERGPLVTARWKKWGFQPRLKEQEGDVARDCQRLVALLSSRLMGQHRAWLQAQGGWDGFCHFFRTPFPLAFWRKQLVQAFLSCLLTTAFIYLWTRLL

Structure (SMILES) | displacement [%]
COc1ccc(C2NCCc3c2[nH]c2ccccc32)cc1OC (stereo not drawn) | 8.4
CCOc1cc(/C=C2\C(=O)NC(=O)N(c3ccc(Cl)cc3)C2=O)cc(Cl)c1OCC(=O)O | -2.8
CC(=O)Oc1ccc(N2C(=O)C3C4C=CC(C4=C(C)C)C3C2=O)cc1 (stereo not drawn) | -3.2
O=C1c2ccc3c4c(ccc(c24)C(=O)N1Cc1ccco1)CC3 | 9.5
CC(C)(C)c1ccc(C2/C(=C(\O)c3ccc(F)cc3)C(=O)C(=O)N2c2nncs2)cc1 (stereo not drawn) | 11.3
CCOc1ccc(-c2cc(OCC)c3c(C)oc(C)c3c(=[O+]CC)c2)cc1 | 2.4
CCOc1ccc(C(=O)Nc2cccc3nsnc23)cc1Br | 78.2
O=C(NCCN1CCOCC1)c1sc2ccccc2c1Cl | -3.6
COc1ccccc1OCCOc1cccc(/C=C2/SC(=S)N(C)C2=O)c1 | 95.5
CCc1cc(C)cc(OCCOc2ccccc2/C=C2/SC(=S)N(C)C2=O)c1 | 2.3
O=S(=O)(c1ccc2ccccc2c1)N1CCC(Cc2ccccc2)CC1 | -21.4
COc1cc(OC)c(C(=O)N2CC(=O)Nc3ccccc32)c(OC)c1 | 4.9
O=C1/C(=C/C=C/c2ccccc2)SC(=S)N1C1CCS(=O)(=O)C1 (stereo not drawn) | 56.9
Clc1ccccc1C=NN1CCN(Cc2ccccc2Cl)CC1 | -2.4
CCOC(=O)C1=C(O)/C(=C/c2ccccc2)SC1=Nc1cccc2ccccc12 | 14.5
CCOC(=O)c1c(NC(=O)c2ccc(Cl)cc2Cl)sc(C(=O)Nc2ccccc2C)c1C | 1.3
Cc1c(O)nc(Nc2nc(C)c3ccccc3n2)[nH]c1=O | 9
CCCOc1ccc(N2C(=O)C3C4C=CC(C4=C(C)C)C3C2=O)cc1 (stereo not drawn) | 9.9
O=C1OC(/C=C/c2ccccc2)=NC/1=C/c1ccccc1 | 13.6
COc1cccc(C(=O)N2N=C(c3cccnc3)CC2(O)C(F)(F)F)c1 (stereo not drawn) | -2.9
Cc1cc(=O)oc2cc(OCc3ccc(F)cc3)c(Cl)cc12 | 16.8
O=c1oc2cc([N+](=O)[O-])ccc2nc1/C=C(\O)c1cccs1 | 94
O=C1ON=C(c2ccccc2)/C1=C/c1cccnc1 | -9.2
CCC1=NN2C(=N)/C(=C/c3ccc(-c4ccc(Cl)cc4)o3)C(=O)N=C2S1 | 66.7
Cc1ccc(N(CC(=O)NC(C)c2ccccc2)S(C)(=O)=O)cc1Cl (stereo not drawn) | -1.3
Cc1cc(C=C2C(=O)NC(=S)NC2=O)c(C)n1-c1ccc(N2CCOCC2)cc1 | 22.3
Brc1ccc(C=NN2CCN(Cc3ccccc3)CC2)cc1 | -17.6
COc1cc(/C=C2\SC(=S)NC2=O)ccc1Oc1ccc([N+](=O)[O-])cn1 | 20.6
